Compound activity (PubChem)
The list is not random: actives were taken first. Their share in the collection is about 2.8%.
Integrin act MD: activators of alpha7 integrin expression for muscular dystrophy; alpha7betagal myoblasts, beta-gal FDG fluorescence, 48 h; Potency, µM (top dose mostly 38.3 µM), usual class: activators; actives 0.064% (n = 350,000); also: nearly all actives have a fitted effect of over 60% in size
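Alpha7betagal+/- myoblasts (passage 13) were plated 16-24 hr, then exposed to compounds (1:260 dilution of DMSO stock) for 48 hours at 37C. After MPER lysis, β-galactosidase reporter activity was read as FDG fluorescence (ex 480/em 540) after 30 minutes.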
D3 ag: activates the human D3 dopamine receptor | max activation, % | actives 0.58% (n = 410,000) | P35462 | D3R DiscoveRx beta-arrestin cells, luminescence, 90 min; in the data active = max activation above about 30%
Target sequence (P35462 whole entry, looked up): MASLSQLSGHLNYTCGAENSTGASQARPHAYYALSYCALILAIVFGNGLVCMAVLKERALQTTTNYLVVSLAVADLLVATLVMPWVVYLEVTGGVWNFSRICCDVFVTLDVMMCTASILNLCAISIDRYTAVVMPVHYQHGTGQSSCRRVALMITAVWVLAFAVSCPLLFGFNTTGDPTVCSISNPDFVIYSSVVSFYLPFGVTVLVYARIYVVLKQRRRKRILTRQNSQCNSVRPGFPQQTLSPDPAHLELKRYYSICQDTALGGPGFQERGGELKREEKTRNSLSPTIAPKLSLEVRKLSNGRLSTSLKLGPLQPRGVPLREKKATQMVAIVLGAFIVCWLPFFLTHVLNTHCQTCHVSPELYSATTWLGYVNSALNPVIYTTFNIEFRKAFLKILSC
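Agonist mode: compounds and dopamine controls were applied to plated cells for 90 min at 37 degrees C after an overnight attachment at 1500 cells/well. Luminescent read-out followed 30 - 60 minutes at room temperature with DiscoveRx detection reagent.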
PTHR1 agonist: PTHR1 (human) receptor agonism | Q03431 | HEK293 GP2 PTHR1 cells, GloSensor cAMP luminescence, 1 h | Potency, µM (top dose mostly 115 µM), hits mostly activators | actives 0.075% (n = 410,000) | AID 743266; also: nearly all actives have a fitted effect of over 55% in size
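HEK-293-derived GP2 cells expressing PTHR1 and a GloSensor cAMP reporter, 3,000/well, plated overnight, given luciferin plus IBMX (each 0.5 mM as added) for 1 h at 37 °C, then compound for 1 h at 37 °C. Luminescence was read after 15 min at room temperature.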
MBNL1 CUG block: MBNL1-poly(CUG) RNA binding inhibition; actives 0.036% (n = 280,000); AID 2675; Q9NR56; Potency, µM (titrated, usually from 57.5 µM), most hits filed as inhibitors; TR-FRET MBNL1-His/biotin-(CUG)12 binding, 665/545 ratio; active = well fitted inhibition curve with a large enough effect in the signal ratio, with a control signal flat, not every such curve was filed as active; inconclusive = small, poorly fitted or top-dose-only effect, or effect the other way, or a change in a side signal; inactive = no such curve, though single readings can be large or run the other way; the % refers to the signal ratio
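Ratiometric TR-FRET (665 over 545 nm, excitation 340 nm) tracks disruption of MBNL1-His/biotin-(CUG)12 complex after 60 min at room temperature, with compounds at 92 nM to 58 uM final.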
CBFb-RUNX1 inh: CBF-beta/RUNX1 interaction disruption. Potency, µM (titrated, usually from 59.8 µM), usual class: inhibitors. 230,000 tested, under 10 active. AlphaScreen CBFb-His/RUNX1-biotin binding, biochemical. Q01196+Q13951. AID 1477
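AlphaScreen binding: CBFb-His and RUNX1-biotin (30 nM each) preincubated 20 min, compound added for 15 min, then nickel and streptavidin beads for 90 min, all at room temperature. Disruption of the interaction by any mechanism counts as activity.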
D3 antag: D3 dopamine receptor (human) antagonism. P35462. D3R cells, DiscoveRx beta-arrestin luminescence, antagonist mode; active compounds read low. max response, negative = inhibition, %. actives 2.5% (n = 360,000). AID 652054; in the data active = max response below about -50%; inconclusive = no clear call, values can overlap the other calls
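Cells expressing the human receptor were seeded at 1500 cells/well, incubated overnight at 37 degrees C in 5% CO2, then exposed to library compounds with dopamine controls for 90 minutes at 37 degrees C before luminescent detection.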
Of the large screens only hits and unclear results are named; the others gave an inactive call. Unless noted, calls follow the shape of the dose curve; as a rule, active = well fitted curve in the direction sought with a large enough effect; inconclusive = small, poorly fitted or top-dose-only effect, or another doubt; inactive = no such curve, though single readings can be large; an effect the other way counts as inactive or inconclusive.

CN(C)CCOc1ccccc1-c1ccccc1	D3 antag inconclusive
Cc1ccc(C(=O)CN2CCN(c3ccccn3)CC2)c(C)c1	D3 ag 47.6 (no result: CBFb-RUNX1 inh)
Cc1ccc(N(CC(=O)NCC2CCCO2)S(=O)(=O)c2ccccc2)c(C)c1 (stereo not drawn)	none (no result: CBFb-RUNX1 inh)
O=S(=O)(c1ccc(Cl)cc1)N1CCN(Cc2c[nH]c3ccccc23)CC1	none
COc1ccc(CN2CCN(Cc3ccc(C(F)(F)F)cc3)CC2)c(OC)c1	none (no result: CBFb-RUNX1 inh)
COc1ccc(NC(=O)CSC(C)c2nc3ccccc3c(=O)[nH]2)cc1 (stereo not drawn)	none (no result: CBFb-RUNX1 inh)
O=c1c(Br)c(Br)cnn1-c1ccccc1	D3 antag -72
COCCCNCCOc1ccccc1-c1ccccc1	D3 antag -80.6
O=C(CCCN1CCOC(c2ccccc2)C1)c1ccc(F)cc1 (stereo not drawn)	D3 antag -86 (no result: CBFb-RUNX1 inh)
c1ccc(C2OC3c4cccc5cccc(c45)C3N2c2ccccc2)cc1 (stereo not drawn)	D3 antag -59
Fc1ccccc1N1CCN(C2CCN(Cc3c[nH]c4ccccc34)CC2)CC1	D3 antag -60
CC1CCN(C2=NC(=O)/C(=C/c3cccc(O)c3)S2)CC1	MBNL1 CUG block inconclusive, D3 antag -85 (no result: CBFb-RUNX1 inh)
Cc1ccc(C2C3=C(CC(C)(C)CC3=O)Nc3onc(C)c32)cc1 (stereo not drawn)	D3 antag inconclusive
COc1ccc(-c2nc3n(n2)C(c2ccncc2)C(C(N)=O)=C(C)N3)cc1 (stereo not drawn)	D3 antag -59.1
OCCNCCOCCOc1ccccc1-c1ccccc1	none
COc1ccc(CN2CCCCCC2)c(C)c1C	D3 antag -75
O=C(CCC1CCCN(Cc2ccc3c(c2)CCO3)C1)NCc1ccc(F)c(F)c1 (stereo not drawn)	none
Cc1ccc(NS(=O)(=O)c2c(C)[nH]c(C)c2C(=O)N2CCCC2)cc1Cl	D3 antag -86 (no result: CBFb-RUNX1 inh)
CC1CC(C)CN(CCOc2ccc(Cl)cc2Cl)C1 (stereo not drawn)	D3 antag -97
COc1cc(N2C(=O)C=CC2=O)c(OC)cc1Cl	D3 antag -89.1
CC(C)(C)OC(=O)N1CCC(NC(=O)c2nc[nH]c2C(=O)NCC(=O)OCc2ccccc2)CC1	D3 ag 69 (no result: CBFb-RUNX1 inh)
O=c1[nH]c(C2CCN(S(=O)(=O)c3cccc([N+](=O)[O-])c3)CC2)nc2c1nnn2Cc1ccccc1	none (no result: CBFb-RUNX1 inh)
CCCCn1nnnc1SCC(=O)NCc1ccccc1	D3 antag -55
Cc1ccc2nc(NC(=O)c3ccc(OCC4CCCO4)cc3)sc2c1 (stereo not drawn)	D3 ag 49.1
COc1ccc(NC(=O)Nc2sc3nc4n(c(=O)c3c2C)CCC(C)CC4)cc1OC (stereo not drawn)	none (no result: Integrin act MD, MBNL1 CUG block, CBFb-RUNX1 inh, D3 antag)
O=C(NCCN1CCCCC1)c1ccc(I)cc1	none (no result: Integrin act MD, D3 ag, PTHR1 agonist, MBNL1 CUG block, D3 antag)
CCCCNC(=O)O[C@@H]1C[C@H]2CCCC(=O)N3CC[C@@H](C1)[C@@H]23	D3 ag 33.3 (no result: CBFb-RUNX1 inh)
O=C(CN1CCN(c2ccccn2)CC1)N1c2ccccc2CCc2ccccc21	MBNL1 CUG block inconclusive, D3 antag -53.7
Cc1ccc(C(=O)NCCN2CCOCC2)cc1	D3 antag inconclusive
O=S(=O)(c1ccc(Cl)cc1)N1CCN(C(=S)NCC2CCCO2)CC1 (stereo not drawn)	none (no result: CBFb-RUNX1 inh)
CN(C(=O)C(C)(C)C)C1c2c(ccc3ccccc23)OCC1CO (stereo not drawn)	none (no result: CBFb-RUNX1 inh)
C/C=C(/C)C(=O)OC(C)(C)[C@@H]1Cc2c(ccc3ccc(=O)oc23)O1	D3 antag -154.4
CCCCNC(=O)c1ccc2nc(CC)c(N(CCC(C)C)CCN(C)C)n2c1	none (no result: Integrin act MD, MBNL1 CUG block, CBFb-RUNX1 inh)
CC(=O)N1CCc2cc(S(=O)(=O)CCC(=O)Nc3ccc(Cl)cc3F)ccc21	none (no result: CBFb-RUNX1 inh)
CCN1CCN(c2sc(S(=O)(=O)CC)nc2S(=O)(=O)c2ccc(Cl)cc2)CC1	D3 antag -105.4 (no result: MBNL1 CUG block, CBFb-RUNX1 inh)
COc1ccc(S(=O)(=O)N2CCOC23CCN(S(=O)(=O)c2cc(C)ccc2OC)CC3)cc1	none (no result: MBNL1 CUG block, CBFb-RUNX1 inh)
Cc1cc(O)c2c(c1)O[C@@]1(C)CC[C@H]3C(C)(C)CCCC34CO[C@@H]2[C@H]41 (stereo partly drawn)	none (no result: Integrin act MD, PTHR1 agonist, MBNL1 CUG block, CBFb-RUNX1 inh, D3 antag)
Cc1ccccc1CNC(=O)c1[nH]c(C(F)(F)F)nc1-c1ccccc1	none (no result: Integrin act MD, MBNL1 CUG block, CBFb-RUNX1 inh)
Cc1cc(NS(=O)(=O)c2ccccc2)c([N+](=O)[O-])cc1C	D3 antag -52
O=C(CCCN1CCN(c2ccccc2)CC1)c1ccc(F)cc1	D3 antag -102 (no result: MBNL1 CUG block, CBFb-RUNX1 inh)
